Pf growth 96h = P. falciparum growth inhibition at 96 hour, primary screen for plastid delayed-death inhibitors | Potency, µM (top dose mostly 28.7 µM), for the others: at the highest dose activity change, negative = inhibition, actives largely listed as inhibitors | hit rate 6.9% among 320,000 | P. falciparum luciferase reporter growth, 96 h | AID 504834; note: potency is the fitted concentration of half-maximal effect; % is set by controls: 0 for no effect and ±100 for the full control effect
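Luminescence readout: decreased luciferase signal marks inhibited growth of reporter-expressing P. falciparum in infected red cells (2% hematocrit, 0.05% parasitemia final), exposed to compound two generations (96 h, 37 C, 5% CO2).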
SARS PLpro yeast = SARS-CoV PLP inhibition in yeast | S. cerevisiae expressing SARS-CoV PLpro, growth rescue | Potency, µM (highest dose often 32.9 µM), without a hit: at the highest dose activity, positive = growth rescue, most hits filed as activators | hit rate 0.19% among 330,000 | AID 485353; calls by dose curve; note: potency is the fitted concentration of half-maximal effect; 0% is about no effect; nearly all actives have a fitted effect of over 55% in size
Sm TGR inh = blocks Schistosoma mansoni thioredoxin glutathione reductase. Q962Y6. purified TGR, DTNB reduction, TNB absorbance 405 nm. Potency, µM (series often up to 114 µM), for inactives: at the top dose activity change, negative = inhibition, actives largely listed as inhibitors. hit rate 3% among 360,000. AID 485364; note: potency is the fitted concentration of half-maximal effect; % is set by controls: 0 for no effect and ±100 for the full control effect; nearly all actives have a fitted effect of over 60% in size
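First, TGR (20 nM dispensed) and NADPH were mixed with compound. Second, a 15 min room-temperature incubation followed. Third, further NADPH and then DTNB were added to start the reaction. Finally, TNB absorbance was monitored kinetically.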
HCV inhibitor = inhibitors of hepatitis C virus infection; Huh7.5.1 HCVcc-Cre infection, luciferase reporter, 44 h; Potency, µM (titrated, usually from 41.8 µM), without a hit: top-dose activity change, negative = inhibition, usual class: inhibitors; hit rate 3.4% among 340,000; AID 651820; note: potency is the fitted concentration of half-maximal effect; % is set by controls: 0 for no effect and ±100 for the full control effect
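Infectious HCVcc-Cre (~0.5 moi) was added to cells just after compound, with cells seeded 4 h earlier at 1,000 per well. Luciferase activity after 44 h culture reported infection; substrate was incubated 15 min at room temperature before reading.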
HCMV antiviral = blocks human cytomegalovirus replication | HFF cells, HCMV-luciferase reporter, 72 h; stronger effect = lower value | activity change, negative = inhibition, % at 57.5 µM | hit rate 4.5% among 410,000; in the data active = activity change below about -60%; inconclusive = no clear call, values can overlap the other calls; inactive = above about -39%; note: % is set by controls: 0 for no effect and ±100 for the full control effect
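Two-dose cell screen: HFF monolayers treated with compounds and infected with luciferase-expressing HCMV at 1 PFU/cell, 72 h at 37C, then lysed for luciferase measurement.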
Pf growth 48h = P. falciparum growth inhibition at 48 hours (one generation) | P. falciparum luciferase growth in erythrocytes, 48 h | Potency, µM (doses to about 28.7 µM), for the others: at the highest dose activity change, negative = inhibition, hits mostly inhibitors | hit rate 5.9% among 310,000; note: potency is the fitted concentration of half-maximal effect; % is set by controls: 0 for no effect and ±100 for the full control effect
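Growth was read as firefly luciferase luminescence after a 48 h, 37 C, 5% CO2 exposure of compounds to reporter-bearing P. falciparum cultures (0.1% parasitemia, 2% hematocrit final) in Albumax-supplemented RPMI 1640.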
* = called active by the depositor; ? = inconclusive; nt = no result shown; ! = repeats disagree; [ ] = dose if it differs, or a comment. Most compounds without a hit are left out; they make up all but 15% or so of the library. Unless noted, calls come from the whole dose curve; as a rule, active = well fitted curve in the direction sought with a large enough effect; inconclusive = small, poorly fitted or top-dose-only effect, or another doubt; inactive = no such curve, though single readings can be large; an effect the other way counts as inactive or inconclusive.

SMILES | Pf growth 96h | SARS PLpro yeast | Sm TGR inh | HCV inhibitor | HCMV antiviral | Pf growth 48h
C/C(=N\NC(=S)Nc1c(C)cccc1C)c1cc2ccccc2o1 | 12µM* | 6% | 0% | ? | -33 | ?
CCn1c(CCNC(=O)c2ccc(OC)cc2)nnc1SCc1ccc(Cl)c(Cl)c1 | ? | 15% | -19% | ? | -60* | ?
CCOC(=O)c1c(C)[nH]c(C)c1C(=O)COC(=O)/C=C/c1cccc(C(F)(F)F)c1 | ? | -35% | -2% | -6% | -14 | 15µM*
CC(C)NS(=O)(=O)c1ccc(OCC(=O)N2CCN(c3ccccc3)CC2)cc1 | ? | 1% | nt | -2% | -5 | -8%
COc1ccc(C(=O)N[C@H](C(=O)Nc2sccc2C(N)=O)C(C)C)cc1 | 13% | 1% | 3% | -26% | ? | -23%
COCCN(C(=O)CSc1nc2ccccc2c(=O)n1CC(C)C)c1c(N)n(Cc2ccccc2)c(=O)[nH]c1=O | -51% | -1% | -15% | -27% | -30 | 10µM*
COc1ccc(-c2ccc(C(=O)NCCc3ccccc3)c3occc23)c(C)c1 | nt | nt | nt | nt | -27 | nt
CN(C)CCNc1oc(COc2cccc(Cl)c2)nc1C#N | -8% | -2% | 35µM* | 5% | 12 | -1%
Cc1cc(C)nc(S/C=C/C(=O)c2ccccc2F)n1 | 84% | -1% | 0.56µM* | ? | -28 | 134%
Brc1ccc(-c2nnc3c4ccccc4nc(N4CCOCC4)n23)cc1 | 49% | -6% | -2% | 33% | -22 | 26%
NC(=O)c1ccc(-c2ccc(Br)cc2)o1 | -50% | -28% | 40µM* | -15% | 52 | ?
Cc1cccc(CC2SC(N)=NC2=O)c1 (centres undefined) | 0% | -3% | -4% | 7% | -35 | -18%
O=C(NCc1ccccc1Cl)C1CCC(CNS(=O)(=O)c2ccc(Br)s2)CC1 (centres undefined) | nt | nt | 1% | nt | 16 | nt
Cc1cc2c(c(=O)n1CCCn1ccnc1)C(c1ccco1)C(C#N)=C(N)O2 (centres undefined) | 6% | -10% | 2% | 15% | -1 | -11%
CCOc1ccc(-c2cccc(NC(=O)c3ccco3)c2)nn1 | 10µM* | -5% | -5% | 0% | 3 | ?
COC(=O)c1cc(C(=O)OC)cc(-n2c(C)cc(C(=O)CC#N)c2C)c1 | nt | nt | -12% | -19% | -17 | 10µM*
Cc1nnc(N/N=C/c2ccc(-c3ccc(Br)cc3)o2)n1N | 3.7µM* | -14% | 5% | ? | -17 | ?
CCCOc1ccc(-c2nc(C#N)c(N3CCC(C(N)=O)CC3)o2)cc1 | 10µM* | 1% | 0% | ? | 0 | -2%
Cn1nc(C(=O)NNC(=O)C(CCC(N)=O)NS(=O)(=O)c2ccc(Cl)cc2)c2ccccc2c1=O (centres undefined) | -1% | -1% | -3% | 4% | -5 | 22%
COc1ccc(CNCc2c(O)c(Cl)cc3c(C)c(C)c(=O)oc23)c(OC)c1 | ? | 1% | -3% | 10% | -70* | ?
CCSc1nnc(-c2cccc(S(=O)(=O)N(CC)CC)c2)n1Cc1ccccc1 | 17% | 6% | -2% | 4% | -39 | 15µM*
Cc1ccc2c(c1)N(C(=O)c1ccco1)C(C)(C)c1ssc(=S)c1-2 | 5.2µM* | 6% | 0% | -12% | ? | nt
Cc1c(CCC(=O)NCc2cccc(Cl)c2)c(=O)oc2c(C)c(O)ccc12 | nt | nt | 10% | nt | ? | nt
Cc1ccc(N2C(=O)N(CC(=O)Nc3ccc(C)c(C)c3)C(=O)C2C)cc1 (centres undefined) | -11% | nt | -8% | ? | -12 | 12%
O=C(/C=C/c1ccco1)Nc1ccc(CN2CCOCC2)cc1 | 169% | 0% | 20µM* | 18% | 38 | 226%
SMILES | Pf growth 96h | SARS PLpro yeast | Sm TGR inh | HCV inhibitor | HCMV antiviral | Pf growth 48h
COc1ccc(Cl)cc1NC(=O)C1CCN(C(=O)C2CC(=O)N(c3ccc(C)cc3)C2)CC1 (centres undefined) | 235% | -16% | -18% | -25% | -28 | 0%
O=c1ccc(-c2ccc(S(=O)(=O)Nc3ccc(F)cc3)s2)n[nH]1 | ? | -2% | -8% | 20% | ? | 27%
CC(=O)Nc1ccc(S(=O)(=O)NC2=C(N3CCN(Cc4ccccc4)CC3)C(=O)c3ccccc3C2=O)cc1 | 1.2µM* | 3% | -6% | ? | 24 | nt
O=C(COc1ccc(Cl)cc1)Nc1cc(S(=O)(=O)N2CCCCC2)ccc1N1CCCCC1 | 2.3µM* | 2% | -11% | ? | -7 | 12µM*
C[C@@H]1CN([C@H](C)CO)C(=O)c2cc(Br)cnc2O[C@@H]1CN(C)C(=O)NC1CCCC1 | nt | nt | nt | nt | 1 | nt
CCC(=O)N1CCc2cc(S(=O)(=O)NCCC(=O)Nc3ccccc3C)ccc21 | 12µM* | -3% | 8% | 7% | 15 | ?
Cc1ccc(-c2cn3c(n2)sc2cc(C(=O)NC4CCCCCC4)ccc23)c(C)c1 | nt | nt | -5% | nt | nt | nt
C[C@H](CO)N1C[C@H](C)[C@H](CN(C)C(=O)c2ccccc2)OCc2ccccc2-c2c(n(C)c3ccccc23)C1=O | nt | nt | nt | nt | -10 | nt
CCOC(=O)COc1ccc([N+](=O)[O-])cc1-c1ccnc2cc(-c3ccc(C)cc3)nn12 | nt | nt | 3% | nt | 19 | nt
O=C(NC1CCCCC1)c1ccc(N2CCOCC2)c([N+](=O)[O-])c1 | ? | -1% | 4% | -1% | 75 | -2%
Cc1ccn2c(Nc3ccc(F)cc3)c(-c3ccc(C)o3)nc2c1 | nt | nt | -13% | nt | 6 | nt
O=C(C1=C[C@H](c2csc3ccccc23)C[C@H](OCc2ccc(CO)cc2)O1)N1CCN(Cc2ccc3c(c2)OCO3)CC1 | 4.1µM* | -1% | -16% | 8.9µM* | -25 | ?
CCOCCCN(Cc1ccco1)S(=O)(=O)c1csc(C(N)=O)c1 | 13µM* | 7% | 0% | 11% | -36 | 20%
CCOC(=O)c1ccc2nc(C)cc(Nc3ccc(OC(C)C)cc3)c2c1 | nt | nt | 1% | nt | -35 | nt
Cc1sc2ncnc(OCC(=O)N3CCN(C(=O)c4ccco4)CC3)c2c1C | -12% | 0% | ? | -11% | -16 | 22%
Cc1ccccc1CCNC(=O)c1ccc2c(c1)nc1n2CCOC1 | nt | nt | 12% | nt | 102 | nt
O=C(O)/C=C/C(=O)Nc1ccc(SC(F)(F)F)cc1 | -2% | 3% | -14% | 20% | 20 | 57%
CCCc1cc(=O)n2c(C(=O)Nc3ccc(OCC)cc3)c(C(=O)Nc3ccc(C)cc3)sc2n1 | nt | nt | 8% | nt | -84* | nt
COc1cc(C2C(C(=O)Nc3ccc(C)cc3C)=C(C)Nc3nc4ccccc4n32)cc(OC)c1OC (centres undefined) | nt | nt | -1% | nt | -5 | nt

Screens (PubChem)
